In PubChem BioAssay (NCI):
Compounds without any hit were thinned out: in the full panel of roughly 79,000, 15% have a hit. Cut-off read from the data, not from the text of the source: active = growth inhibition above about 70%; inactive = the rest.

Key:
[1] = NCI Yeast Anticancer Drug Screen. Data for the rad50 strain (AID 155);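 note: 0% = growth of vehicle-only cultures of the same strain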; conditions: S. cerevisiae rad50 strain growth inhibition; at 50.0 µM; active compounds read high
In short: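 DNA repair mutant yeast, compound exposure, growth read-out; inhibition is taken relative to vehicle.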

[2] = NCI Yeast Anticancer Drug Screen. Data for the mec2-1 strain (AID 157); conditions: S. cerevisiae mec2-1 strain, at 50.0 µM, active compounds read high
In short: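 Readout is yeast growth inhibition, normalised to vehicle-treated controls, in the mec2-1 strain exposed to compound.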

[3] = NCI Yeast Anticancer Drug Screen. Data for the sgs1 mgt1 strain (AID 161);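 note: 0% = growth of cultures given vehicle only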; conditions: S. cerevisiae sgs1 mgt1 strain, at 50.0 µM, active compounds read high
In short: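 This yeast growth screen uses a strain with defined DNA-repair lesions; compound-treated growth is compared with vehicle-treated growth.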

[4] = NCI Yeast Anticancer Drug Screen. Data for the cln2 rad14 strain (AID 165);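 note: 0% = growth equal to vehicle treated cultures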; conditions: S. cerevisiae cln2 rad14 strain, at 50.0 µM, active compounds read high
In short: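 Relative to vehicle controls, growth inhibition of compound-treated cln2 rad14 yeast was recorded.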

[5] = NCI Yeast Anticancer Drug Screen. Data for the bub3 strain (AID 167); conditions: S. cerevisiae bub3 mutant strain, at 50.0 µM, active compounds read high
In short: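 In this screen, a yeast mutant lacking normal mitotic checkpoint function is challenged with compound. Relative growth versus vehicle gives the inhibition value.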

[6] = NCI Yeast Anticancer Drug Screen. Data for the mlh1 rad18 strain (AID 175); conditions: S. cerevisiae mlh1 rad18 strain growth inhibition; at 50.0 µM; active compounds read high
In short: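 Test agents were incubated with a yeast strain of defined genotype (DNA damage repair defect). Inhibition of growth was derived by comparison with vehicle-exposed cultures.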

Measured: growth inhibition

CCNC1C2(CCCCC2)NC(=O)C12CCCCC2 (stereo not given)
inactive: [1] -43.4% | [2] -10.9% | [3] -1.1% | [4] 12.1% | [5] -7.05% | [6] 2.65%

C=CCNC(=S)N/C=C(\C#N)c1nc2ccccc2s1
inactive: [1] 0.3% | [2] -6.3% | [3] -15% | [4] 32.4% | [5] -4.35% | [6] 31.3%

O=C1OC(c2ccccc2)=CC1(Cc1ccccc1)Cc1ccccc1
inactive: [1] 0.2% | [2] -25.4% | [3] 4.35% | [4] -35.2% | [5] 2.6% | [6] -5.15%

c1ccc2c(c1)c1ccccc1n2Cn1c2ccccc2c2ccccc21
inactive: [1] -1.1% | [2] -1.2% | [3] -48.5% | [4] -27.9% | [5] 11.3% | [6] 4.85%

CN1CCCC2C(c3ccccc3)C(C3=NCCCC3)C(c3ccccc3)CC21 (stereo not given)
inactive: [1] -18.9% | [2] -3.2% | [3] -23.1% | [4] -28.6% | [5] -64.9% | [6] -60.4%

Cc1nc2nncn2c(=O)[nH]1
inactive: [1] 9.35% | [2] -0.4% | [3] 31.8% | [4] 15.4% | [5] 6.1% | [6] 17.9%

CN(C)CCCOc1ccc(/C=C2/CCC/C(=C/c3ccc(OCCCN(C)C)cc3)C2=O)cc1
inactive: [1] 22.6% | [2] 14.8% | [3] 19.8% | [4] 26.1% | [5] 18.7% | [6] 3.35%

CC/C(C)=N/NS(=O)(=O)c1ccc(C)cc1
inactive: [1] 43.9% | [2] 13.2% | [3] 2.3% | [4] 16% | [5] 1.15% | [6] 42.5%

C=C1CCC23CC(CC[C@@H]2[C@@]12C[C@@H](c1ccoc1)OC2=O)OC3=O (stereo not given in full)
inactive: [1] 2.6% | [2] -12.6% | [3] -8.6% | [4] -5.1% | [5] 5.35% | [6] 1.8%

CN(C)c1ccc(C(Cc2ccccc2)C2NC(=S)NC2=O)cc1 (stereo not given)
inactive: [1] -6% | [2] -34.5% | [3] 11.2% | [4] 11.3% | [5] 7.7% | [6] -40.5%

Oc1ccccc1-n1nc2ccc3nonc3c2n1
inactive: [1] -16.8% | [2] -61.1% | [3] -38.9% | [4] -35.9% | [5] -1% | [6] -40.5%

CCCCCCC(C(=O)O)C(=O)O
inactive: [1] -20.8% | [2] -15.4% | [3] 23.6% | [4] 13.2% | [5] 1.15% | [6] -5.6%

CC12CC3CC(O)(C1)CC(O)(C3)C2
inactive: [1] 7.25% | [2] -11.1% | [3] -1.45% | [4] 22.2% | [5] -8.3% | [6] 4.15%

COc1ccc2cc(NC(=O)N/N=C\c3ccc(Cl)cc3)ccc2c1
inactive: [1] 33.2% | [2] 8.9% | [3] 26.9% | [4] 4.4% | [5] 27% | [6] 30.4%

Clc1cc(OCC23CC4CC(CC(C4)C2)C3)nc(OCC23CC4CC(CC(C4)C2)C3)n1
inactive: [1] -35.1% | [2] 4.6% | [3] -18.7% | [4] -4.8% | [5] 9% | [6] -13.4%

O=c1[nH][nH]c(=O)n2c1cc1oc(-c3ccccc3)cc12
inactive: [1] 0.05% | [2] 2.45% | [3] 17.8% | [4] -16.1% | [5] 23% | [6] 22.7%

COC(=O)c1nc2c3c(cccc3c1C(=O)OC)Nc1ccccc1-2
inactive: [1] -3.2% | [2] 9.65% | [3] 0.35% | [4] 28.5% | [5] 19.4% | [6] -39.4%

N#CC(C#N)=Cn1c(=S)[nH]c2ccc([N+](=O)[O-])cc21
inactive: [1] -13.4% | [2] -19.6% | [3] 2.75% | [4] 20.8% | [5] -9% | [6] -4.55%

CCc1cccc(CC)c1Nc1nc(C)nc2c1cnn2C
inactive: [1] -3.55% | [2] -1.85% | [3] 5.55% | [4] -40.1% | [5] 5.35% | [6] 3.95%

CC(C)(CCN)[N+](=O)[O-]
inactive: [1] -5.15% | [2] 9.15% | [3] 17.9% | [4] -88.3% | [5] 5.55% | [6] -2.5%
